Results reported in PubChem BioAssay AID1159580 (chemical genetic matrix, 2015).
The campaign covered roughly 5,500 compounds. About 2,000 (36%) were called active. Not shown: some 18% with an inconclusive outcome. Cut-off read from the data, not from the text of the source: active = normalized growth mostly below about 0.91 (no sharp cut-off); inconclusive = no clear call, values can overlap the other calls; inactive = mostly above about 0.92. The list shows a part of the results. Where a SMILES comes first, the peptide text is derived from it.

Test: chemical genetic growth profiling, strain panel (AID 1159580);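 note: tested at 20 µM; growth read once vehicle control cultures reached saturation at 30 °C; 1 = growth at the plate median or of vehicle wells; lower values mean less growth of the strain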
Settings: growth OD
[1] = S. cerevisiae deletion strains, locus YAL013W, strain DEP1, hits give low values
[2] = S. cerevisiae deletion strains, locus YBR021W, strain FUR4, hits give low values
[3] = S. cerevisiae deletion strains, locus YBR229C, strain ROT2, hits give low values
[4] = S. cerevisiae deletion strains, locus YCL029C, strain bik1, hits give low values
[5] = S. cerevisiae deletion strains, locus YDL035C, strain GPR1, hits give low values
[6] = S. cerevisiae deletion strains, locus YDL074C, strain BRE1, hits give low values
[7] = S. cerevisiae deletion strains, locus YDL101C, strain DUN1, hits give low values
[8] = S. cerevisiae deletion strains, locus YDL185W, strain tfp1, hits give low values
[9] = S. cerevisiae deletion strains, locus YDL192W, strain arf1, hits give low values
[10] = S. cerevisiae deletion strains, locus YDR101C, strain arx1, hits give low values
[11] = S. cerevisiae deletion strains, locus YDR162C, strain NBP2, hits give low values
[12] = S. cerevisiae deletion strains, locus YDR318W, strain mcm21, hits give low values
[13] = S. cerevisiae deletion strains, locus YDR388W, hits give low values
[14] = S. cerevisiae deletion strains, locus YDR502C, strain sam2, hits give low values
[15] = S. cerevisiae deletion strains, locus YER110C, hits give low values
[16] = S. cerevisiae deletion strains, locus YER155C, strain BEM2, hits give low values
[17] = S. cerevisiae deletion strains, locus YER167W, strain BCK2, hits give low values
[18] = S. cerevisiae deletion strains, locus YGL078C, strain dbp3, hits give low values
[19] = S. cerevisiae deletion strains, locus YGL086W, strain mad1, hits give low values
[20] = S. cerevisiae deletion strains, locus YGL248W, strain PDE1, hits give low values
[21] = S. cerevisiae deletion strains, locus YGR078C, strain PAC10, hits give low values
[22] = S. cerevisiae deletion strains, locus YGR135W, strain pre9, hits give low values
[23] = S. cerevisiae deletion strains, locus YGR252W, strain gcn5, hits give low values
[24] = S. cerevisiae deletion strains, locus YHR079C, strain IRE1 (second series), hits give low values
[25] = S. cerevisiae deletion strains, locus YHR094C, strain hxt1, hits give low values
[26] = S. cerevisiae deletion strains, locus YHR129C, strain ARP1, hits give low values
[27] = S. cerevisiae deletion strains, locus YHR200W, strain rpn10, hits give low values
[28] = S. cerevisiae deletion strains, locus YIL066C, strain RNR3, hits give low values
[29] = S. cerevisiae deletion strains, locus YIL073C, strain SPO22, hits give low values
[30] = S. cerevisiae deletion strains, locus YIR030C, strain dcg1, hits give low values
[31] = S. cerevisiae deletion strains, locus YJL095W, strain BCK1, hits give low values
[32] = S. cerevisiae deletion strains, locus YJL134W, strain LCB3, hits give low values
[33] = S. cerevisiae deletion strains, locus YJL168C, strain set2, hits give low values
[34] = S. cerevisiae deletion strains, locus YJL187C, strain SWE1 (second series), hits give low values
[35] = S. cerevisiae deletion strains, locus YKL009W, strain mrt4, hits give low values
[36] = S. cerevisiae deletion strains, locus YKL068W, hits give low values
[37] = S. cerevisiae deletion strains, locus YKL085W, strain MDH1 (second series), hits give low values
[38] = S. cerevisiae deletion strains, locus YKL085W, strain MDH1, hits give low values
[39] = S. cerevisiae deletion strains, locus YKL190W, strain CNB1, hits give low values
[40] = S. cerevisiae deletion strains, locus YKR001C, strain vps1, hits give low values
[41] = S. cerevisiae deletion strains, locus YLR039C, strain RIC1, hits give low values
[42] = S. cerevisiae deletion strains, locus YLR058C, strain SHM2, hits give low values
[43] = S. cerevisiae deletion strains, locus YLR102C, strain apc9, hits give low values
[44] = S. cerevisiae deletion strains, locus YLR268W, strain sec22, hits give low values
[45] = S. cerevisiae deletion strains, locus YLR330W, strain CHS5, hits give low values
[46] = S. cerevisiae deletion strains, locus YLR342W, strain FKS1 (second series), hits give low values
[47] = S. cerevisiae deletion strains, locus YLR371W, strain rom2, hits give low values
[48] = S. cerevisiae deletion strains, locus YLR418C, strain cdc73, hits give low values
[49] = S. cerevisiae deletion strains, locus YML016C, strain PPZ1, hits give low values
[50] = S. cerevisiae deletion strains, locus YML032C, strain rad52, hits give low values
[51] = S. cerevisiae deletion strains, locus YML124C, strain tub3, hits give low values
[52] = S. cerevisiae deletion strains, locus YMR078C, strain ctf18, hits give low values
[53] = S. cerevisiae deletion strains, locus YMR223W, strain ubp8, hits give low values
[54] = S. cerevisiae deletion strains, locus YMR307W, strain GAS1, hits give low values
[55] = S. cerevisiae deletion strains, locus YNL067W, strain RPL9B, hits give low values
[56] = S. cerevisiae deletion strains, locus YNL153C, strain GIM3, hits give low values
[57] = S. cerevisiae deletion strains, locus YNL233W, strain BNI4, hits give low values
[58] = S. cerevisiae deletion strains, locus YNL250W, strain rad50, hits give low values
[59] = S. cerevisiae deletion strains, locus YNL271C, strain bni1, hits give low values
[60] = S. cerevisiae deletion strains, locus YNL298W, strain CLA4, hits give low values
[61] = S. cerevisiae deletion strains, locus YNL307C, strain MCK1, hits give low values
[62] = S. cerevisiae deletion strains, locus YNR052C, strain pop2, hits give low values
[63] = S. cerevisiae deletion strains, locus YOL012C, strain htz1
[64] = S. cerevisiae deletion strains, locus YOL147C, strain pex11, hits give low values
[65] = S. cerevisiae deletion strains, locus YOR061W, strain CKA2, hits give low values
[66] = S. cerevisiae deletion strains, locus YOR069W, strain VPS5, hits give low values
[67] = S. cerevisiae deletion strains, locus YOR136W, strain idh2, hits give low values
[68] = S. cerevisiae deletion strains, locus YOR144C, strain elg1, hits give low values
[69] = S. cerevisiae deletion strains, locus YOR184W, strain ser1, hits give low values
[70] = S. cerevisiae deletion strains, locus YOR316C, strain cot1, hits give low values
[71] = S. cerevisiae deletion strains, locus YPR119W, strain clb2, hits give low values
[72] = S. cerevisiae deletion strains, locus YPR141C, strain kar3, hits give low values
[73] = S. cerevisiae deletion strains, locus YPR163C, strain tif3, hits give low values
[74] = S. cerevisiae deletion strains, locus YPR167C, strain met16, hits give low values
[75] = S. cerevisiae deletion strains, strain wtn01, hits give low values
[76] = S. cerevisiae deletion strains, locus YGR229C, strain SMI1, hits give low values
[77] = S. cerevisiae deletion strains, locus YJR075W, strain HOC1, hits give low values
[78] = S. cerevisiae deletion strains, locus YNL322C, strain KRE1, hits give low values
[79] = S. cerevisiae deletion strains, locus YPL241C, strain CIN2, hits give low values

Measured: normalized growth

COc1cc2c(cc1O)C(Cc1ccc(O)cc1)N(C)CC2 (stereo not given)
inactive: [1] 1.01 | [2] 1.02 | [3] 1.02 | [4] 1 | [5] 1.05 | [6] 1.06 | [7] 1.02 | [8] 1.01 | [9] 1.02 | [10] 1.01 | [11] 1.05 | [12] 1.01 | [13] 1.01 | [14] 0.979 | [15] 0.977 | [16] 1.01 | [17] 1.02 | [18] 0.984 | [19] 1.01 | [20] 1.03 | [21] 1.02 | [22] 0.981 | [23] 0.923 | [24] 0.991 | [25] 0.982 | [26] 1.02 | [27] 0.986 | [28] 1.03 | [29] 0.998 | S. cerevisiae deletion strains, locus YIL125W, strain kgd1, hits give low values 1.01 | [30] 1 | [31] 1.03 | [32] 1.02 | [33] 0.998 | [34] 1.02 | [35] 1.02 | [36] 0.998 | [37] 1.01 | [38] 1.01 | [39] 1.02 | [40] 1.01 | [41] 1.05 | [42] 1.04 | [43] 0.977 | [44] 1.03 | [45] 1.02 | [46] 1.07 | [47] 1.01 | [48] 1.01 | [49] 1.02 | [50] 1.01 | [51] 0.999 | [52] 0.994 | [53] 0.993 | [54] 1.12 | [55] 1.01 | [56] 1.01 | [57] 1.01 | [58] 1 | [59] 1.01 | [60] 1.01 | [61] 0.994 | [62] 0.982 | [63] 0.669 | [64] 1 | [65] 1.03 | [66] 1.01 | [67] 0.972 | [68] 0.996 | [69] 1.05 | [70] 0.989 | [71] 0.991 | [72] 1.01 | [73] 0.998 | [74] 0.973 | [75] 1.01

O=c1ccn([C@@H]2O[C@H](COP(=O)(O)OP(=O)(O)O)[C@@H](O)[C@H]2O)c(=O)[nH]1
inactive: S. cerevisiae deletion strains, locus YAL040C, strain CLN3, hits give low values 0.981 | S. cerevisiae deletion strains, locus YCL061C, strain MRC1 (second series), hits give low values 0.991 | S. cerevisiae deletion strains, locus YDR363W, strain ESC2, hits give low values 0.981 | S. cerevisiae deletion strains, locus YER002W, strain NOP16, hits give low values 0.995 | [76] 0.972 | [77] 0.976 | [54] 0.985 | [56] 0.983 | S. cerevisiae deletion strains, locus YNL175C, strain NOP13, hits give low values 0.988 | S. cerevisiae deletion strains, locus YNL197C, strain WHI3, hits give low values 0.967 | S. cerevisiae deletion strains, locus YNL224C, strain SQS1, hits give low values 0.992 | [78] 0.971 | S. cerevisiae deletion strains, locus YOR083W, strain WHI5 (second series), hits give low values 0.992 | [79] 1

NCCCCC(N)C(=O)NC(Cc1ccc(O)cc1)C(=O)NC(CCCCN)C(=O)O (stereo not drawn) (H-Lys-Tyr-Lys-OH; configuration not given here)
inactive: [1] 1.01 | [2] 1 | [3] 1.01 | [4] 0.983 | [5] 1.01 | [6] 1.06 | [7] 1.02 | S. cerevisiae deletion strains, locus YDL134C, strain PPH21, hits give low values 1.01 | [8] 0.971 | [9] 0.984 | [10] 1.01 | S. cerevisiae deletion strains, locus YDR150W, strain NUM1, hits give low values 0.999 | [11] 1.04 | [12] 0.983 | [13] 1.01 | [14] 1 | S. cerevisiae deletion strains, locus YEL061C, strain CIN8, hits give low values 0.996 | [15] 0.987 | [16] 0.985 | [17] 0.995 | [18] 0.988 | [19] 0.963 | [20] 1.01 | [21] 1.04 | [22] 0.999 | [76] 1.05 | [23] 0.958 | S. cerevisiae deletion strains, locus YHR030C, strain SLT2, hits give low values 0.996 | [24] 1 | [25] 0.982 | [26] 1.01 | [27] 0.984 | [28] 1.02 | [29] 0.948 | [30] 0.995 | [31] 1.07 | [32] 0.997 | [33] 1.02 | [34] 1.01 | S. cerevisiae deletion strains, locus YJR043C, strain POL32, hits give low values 0.996 | [77] 1.1 | [35] 0.958 | [36] 0.987 | [37] 1.04 | [38] 1.04 | [39] 1.01 | [40] 0.979 | [41] 1.04 | [42] 0.999 | [43] 1 | S. cerevisiae deletion strains, locus YLR262C, strain YPT6, hits give low values 1 | [44] 1.01 | [45] 0.987 | [46] 1.01 | [47] 0.983 | [48] 1.04 | [49] 1 | [50] 0.976 | [51] 0.99 | [52] 0.982 | [53] 0.981 | S. cerevisiae deletion strains, locus YMR263W, strain SAP30, hits give low values 1.05 | [54] 1.07 | [55] 1.04 | S. cerevisiae deletion strains, locus YNL128W, strain TEP1, hits give low values 1.05 | [56] 1.05 | [57] 1.04 | [58] 0.981 | [59] 0.99 | [60] 0.987 | [61] 0.993 | [78] 0.998 | [62] 0.99 | S. cerevisiae deletion strains, locus YOL006C, strain TOP1, hits give low values 1.06 | [63] 0.771 | [64] 0.995 | [65] 1.01 | [66] 1 | [67] 0.998 | [68] 0.989 | [69] 0.966 | [70] 0.99 | S. cerevisiae deletion strains, locus YPL055C, strain LGE1, hits give low values 1.11 | [79] 1 | [71] 0.998 | [72] 1 | [73] 0.982 | [74] 0.997 | [75] 1.03 | S. cerevisiae strains, strain wild type, hits give low values 1.01
